Screens: PubChem BioAssay, National Center for Advancing Translational Sciences (NCATS)
Sampled rows, rich in hits. Any-hit rate of the full collection: about 12%.
JMJD2A Tudor inh = qHTS Assay for Inhibitors of JMJD2A-Tudor Domain | Potency, µM (highest dose often 114 µM), usual class: inhibitors | 4.4% of 390,000 active | AID 504339, 2011 | AlphaScreen JMJD2A-Tudor / H3K4me3 peptide binding; note: nearly all actives have a fitted effect of over 50% in size
PI5P4K alpha inh = qHTS for Inhibitors of phosphatidylinositol 5-phosphate 4-kinase (PI5P4K) | Phosphatidylinositol 5-phosphate 4-kinase type-2 alpha (Homo sapiens), P48426 | PI5P4Kalpha enzyme, ADP-Glo luminescence, 60 min; stronger effect = lower value | max response, % | 1.2% of 330,000 active; active = max response of -50% or lower; inconclusive = between -30% and -50%; inactive = -30% or higher; note: value at the top dose of about 77 µM
Target sequence (P48426 whole entry, looked up): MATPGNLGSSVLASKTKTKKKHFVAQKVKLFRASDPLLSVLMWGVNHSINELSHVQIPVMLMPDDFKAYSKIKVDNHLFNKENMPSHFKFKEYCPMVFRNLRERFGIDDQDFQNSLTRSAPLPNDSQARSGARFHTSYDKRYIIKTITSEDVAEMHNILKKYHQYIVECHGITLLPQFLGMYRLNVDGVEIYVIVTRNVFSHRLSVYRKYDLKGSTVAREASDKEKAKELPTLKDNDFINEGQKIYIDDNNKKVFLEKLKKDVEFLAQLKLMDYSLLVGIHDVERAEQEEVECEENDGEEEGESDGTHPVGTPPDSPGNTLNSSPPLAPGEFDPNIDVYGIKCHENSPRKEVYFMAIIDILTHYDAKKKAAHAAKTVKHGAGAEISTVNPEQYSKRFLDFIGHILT
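Quantitative HTS of the MLSMR library against PI5P4Kalpha with substrate. ATP added last at 5 microM final; room temperature, 60 minutes. Remaining ATP depleted, ADP converted and read as luminescence.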
HP1b binding inh = HTS for Inhibitors of HP1-beta Chromodomain Interactions with Methylated Histone Tails; Chromobox protein homolog 1 (Homo sapiens), P83916; AlphaScreen HP1-beta / biotin-H3K9me3 peptide binding; Potency, µM (doses to about 114 µM), most hits filed as inhibitors; 0.56% of 390,000 active; AID 540317, 2011; note: nearly all actives have a fitted effect of over 70% in size
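AlphaScreen: HP1-beta (50 nM) preformed 30 min with biotin-H3(1-18)K9me3 peptide (50 nM) in PBS pH 7.4, 0.01% Tween-20. Compound added for 30 min at RT, then streptavidin donor/nickel chelate acceptor beads (10 ug/mL) for 30 min.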
PLK1 PBD block = qHTS for Inhibitors of PLK1-PDB (polo-like kinase 1 - polo-box domain): Primary Screen; 2.8% of 360,000 active; Potency, µM, usual class: inhibitors; Plk1 PBD binding of FITC phosphopeptide, fluorescence polarization; Serine/threonine-protein kinase PLK1 (Homo sapiens), P53350; note: series mostly up to about 57 µM; nearly all actives have a fitted effect of over 65% in size
G9a inh = qHTS Assay for Inhibitors of Histone Lysine Methyltransferase G9a; 8.8% of 350,000 active; Histone-lysine N-methyltransferase EHMT2 (Homo sapiens), Q96KQ7; G9a H3K9 monomethylation, AlphaScreen, 2 h; Potency, µM (titrated, usually from 102 µM), actives largely listed as inhibitors; note: nearly all actives have a fitted effect of over 75% in size
Target sequence (Q96KQ7 913-1193 limits assumed): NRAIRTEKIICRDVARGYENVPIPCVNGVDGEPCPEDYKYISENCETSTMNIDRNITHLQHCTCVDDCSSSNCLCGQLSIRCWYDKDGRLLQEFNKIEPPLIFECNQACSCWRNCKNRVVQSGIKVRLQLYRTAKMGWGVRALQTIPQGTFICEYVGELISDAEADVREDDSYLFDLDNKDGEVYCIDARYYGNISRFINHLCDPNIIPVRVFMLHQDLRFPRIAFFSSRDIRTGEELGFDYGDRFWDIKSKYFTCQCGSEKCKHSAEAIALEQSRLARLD
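Signal arises when biotinylated H3K9 peptide, once monomethylated, bridges streptavidin donor and antibody-captured acceptor beads. Enzyme at 20 nM was preincubated 15 min with test compounds; peptide 500 nM and SAM 20 uM then reacted for 2 h.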
BAZ2B block = qHTS Assay for Inhibitors of BAZ2B; Bromodomain adjacent to zinc finger domain protein 2B (Homo sapiens), Q9UIF8; AlphaScreen BAZ2B-H3K14Ac peptide displacement; Potency, µM (titrated, usually from 114 µM), actives largely listed as inhibitors; 4.4% of 360,000 active; AID 504333, 2011; note: nearly all actives have a fitted effect of over 60% in size
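AlphaScreen displacement: compounds (up to 110uM) incubated 30 min at room temperature with a preformed 50 nM BAZ2B/50 nM biotinylated H3K14Ac peptide complex in PBS pH 7.4 with Tween-20. Donor and acceptor beads at 10 ug/mL final added, 20 min light-protected before reading.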
Large screens that a line does not name were inactive; ! = a repeat was not active. Unless noted, calls come from the whole dose curve; as a rule, active = well fitted curve in the direction sought with a large enough effect; inconclusive = small, poorly fitted or top-dose-only effect, or another doubt; inactive = no such curve, though single readings can be large; an effect the other way counts as inactive or inconclusive.

Nc1nc(=S)c2[nH]cnc2[nH]1	JMJD2A Tudor inh 5.6µM, PI5P4K alpha inh inconclusive, G9a inh 2.2µM
Cn1nc([N+](=O)[O-])nc1Oc1ccccc1F	JMJD2A Tudor inh inconclusive, PLK1 PBD block 24µM
CCCn1c(=N)n(CC(=O)c2ccc([N+](=O)[O-])cc2)c2ccccc21	G9a inh 40µM, BAZ2B block 35µM
CCc1ccc(NC2CC(=O)N(CCc3ccc(OC)c(OC)c3)C2=O)cc1 (stereo not given)	JMJD2A Tudor inh inconclusive, HP1b binding inh inconclusive, PLK1 PBD block 27µM, G9a inh 50µM
Cc1ccc(S(=O)(=O)N2[C@@H](c3ccc(C#N)cc3)C(C(=O)O)=C[C@H]2CC2CCCC2)cc1	PLK1 PBD block 30µM (no result: G9a inh, BAZ2B block)
Cc1cc2c(OCC(CNC(C)(C)C)OC(=O)c3ccccc3)cccc2[nH]1 (stereo not given)	G9a inh 16µM (no result: JMJD2A Tudor inh, PI5P4K alpha inh, HP1b binding inh, PLK1 PBD block, BAZ2B block)
Cc1cccc(C)c1NS(=O)(=O)c1ccc2c(c1)[C@H]1C=CC[C@H]1[C@@H](c1ccc(Cl)cc1)N2	G9a inh 3.5µM (no result: PI5P4K alpha inh, PLK1 PBD block)
COC(=O)C1=C(C)N(CCCC(=O)O)C(=O)NC1c1ccccc1Cl (stereo not given)	PI5P4K alpha inh -82 (no result: G9a inh, BAZ2B block)
COC(=O)[C@@]1(Cc2ccc(F)cc2)[C@H]2c3cc(C(=O)N(C)C)n(Cc4ccsc4Br)c3C[C@H]2CN1C(=O)c1ccccc1	none (no result: JMJD2A Tudor inh, HP1b binding inh, G9a inh, BAZ2B block)
COc1ccc(N2CCN(C(CNC(=O)C(=O)NC3CCCC3)c3ccco3)CC2)cc1 (stereo not given)	G9a inh 7.08µM
O=C(CSc1nnc(C2CC2)n1Cc1ccccc1)N1CCN(S(=O)(=O)c2ccccc2)CC1	none
O=[N+]([O-])c1cnccc1-n1nnc2ccccc21	none (no result: JMJD2A Tudor inh, HP1b binding inh, G9a inh, BAZ2B block)
CCOC(=O)CSC1=NC(=O)/C(=C/c2ccc(OC)cc2)S1	PI5P4K alpha inh -51, PLK1 PBD block 2.7µM, G9a inh 7.1µM
COc1cc(OC)c(Nc2ncnc3onc(-c4cccc(Cl)c4)c23)cc1Cl	none (no result: PI5P4K alpha inh, PLK1 PBD block)
COCCNC(=O)COC(=O)c1nsc(Cl)c1Cl	JMJD2A Tudor inh inconclusive, PLK1 PBD block 27µM
CC(C)(C)n1cnc2cc(NCc3cccs3)ccc21	none
N#Cc1cc2cc3c(cc2nc1SCC(=O)OC1CCCCC1)OCO3	none
O=C(CSc1nc2ccccc2[nH]1)NCC1CCCO1 (stereo not given)	G9a inh 32µM
Cc1ccc(S(=O)(=O)/N=C2\C(=O)c3ccccc3C([O-])=C2n2cc[n+](CCC(C)C)c2)cc1	G9a inh inconclusive (no result: PI5P4K alpha inh)
Cc1[nH]c2ccccc2c1C(=O)C(C)OC(=O)c1ccc(NC(=O)CC#N)cc1 (stereo not given)	none
C=CCN(CC=C)S(=O)(=O)c1ccc2nc(NC(=O)C3CCCO3)sc2c1 (stereo not given)	G9a inh 1.3µM
C=CCOc1ccc(C2NC(=S)NC(C)=C2C(=O)c2ccccc2)cc1OC (stereo not given)	G9a inh 40µM
O=C(c1ccco1)N1CCN(c2ccc([N+](=O)[O-])cc2F)CC1	none
CC(=O)NC1=NC(=O)/C(=C/c2cc(C)n(-c3cccc(C(=O)O)c3)c2C)S1	JMJD2A Tudor inh inconclusive, PI5P4K alpha inh inconclusive, HP1b binding inh inconclusive, G9a inh 20µM, BAZ2B block 16µM
CCC1CCCCN1S(=O)(=O)c1ccc(C(=O)Nc2nnc(C3CC3)o2)cc1 (stereo not given)	BAZ2B block 50.1µM (no result: G9a inh)
O=C(O)c1cc(Cl)c(Cl)cc1C(=O)NCc1ccco1	G9a inh inconclusive
Cc1ccc(NC(=S)Nc2ccc3cn[nH]c3c2)cc1C	G9a inh inconclusive
O=C1C(=O)N(c2ccccn2)C(c2ccc(F)cc2)/C1=C(/O)c1ccc(Br)cc1 (stereo not given)	none
CCOC(=O)/C(C#N)=C1/C=CN(Cc2ccccc2)C=N1	none (no result: PI5P4K alpha inh)
COc1cc2c(cc1OC)-c1cc(Nc3ccc(C(=O)O)cc3)nc(=O)n1CC2	JMJD2A Tudor inh inconclusive, HP1b binding inh inconclusive, G9a inh inconclusive, BAZ2B block 71µM
COc1ccc(CNS(=O)(=O)c2csc(C(N)=O)c2)cc1OC	JMJD2A Tudor inh 32µM!
CC(=C\C(=O)O)/C(=C/c1ccco1)C(=O)O	G9a inh 45µM
CSc1nnc(-c2ccc([N+](=O)[O-])cc2)o1	PLK1 PBD block inconclusive, G9a inh inconclusive
Cc1ccc(-n2nnnc2SCC(=O)N2CCN(C(=O)c3ccco3)CC2)c(C)c1	none
Cc1cc(C)n2c(NC3CCCCC3)c(-c3ccccn3)nc2n1	none (no result: JMJD2A Tudor inh, HP1b binding inh, G9a inh, BAZ2B block)
Cc1ccc(C)c(NC(=O)CCC(=O)NNS(=O)(=O)c2ccc(Cl)cc2)c1	PLK1 PBD block inconclusive, G9a inh inconclusive
COc1ccc(C2=NS(=O)(=O)N(C)C(C(=O)Nc3ccc(OC(F)(F)F)cc3)=C2)cc1	G9a inh 14µM (no result: PI5P4K alpha inh, PLK1 PBD block)
CCOCCCn1c(=S)[nH]c2cc(C(=O)NCC(OC)OC)ccc2c1=O	G9a inh 25µM, BAZ2B block inconclusive
CCOC(=O)Cn1c(=O)c2c(nc(N3CCOCC3)n2C)n(C)c1=O	none (no result: PI5P4K alpha inh)
O=[N+]([O-])c1cccc(-c2ccc(/C=N/n3c(-c4ccccc4)n[nH]c3=S)o2)c1	G9a inh inconclusive
O=C(N/N=C(\c1ccccc1)c1cccnc1)c1cccc(F)c1	JMJD2A Tudor inh 44.7µM, BAZ2B block 56.2µM
CNC(=O)c1cnc2sc(N3CCCCCC3)nn2c1=O	none (no result: PI5P4K alpha inh, PLK1 PBD block)
CCOc1ccc(NC(=S)N(Cc2ccc(N(C)C)cc2)Cc2ccco2)cc1	JMJD2A Tudor inh 16µM, HP1b binding inh inconclusive, G9a inh 40µM, BAZ2B block 35µM
CCCCC(=O)N1CCN(c2nc(-c3ccc(F)cc3)cs2)CC1	none (no result: G9a inh)
C=CCC1=C/C(=C\c2c(N)n3nc(CC(=O)N4CCCC4)sc3nc2=O)C=C(OC)C1=O	BAZ2B block 79.4µM
COc1ccc(NC(=O)C2c3ccccc3OCC(=O)N2CC(F)(F)F)cc1 (stereo not given)	none (no result: JMJD2A Tudor inh, HP1b binding inh, G9a inh, BAZ2B block)
Cc1ccccc1N1C(S)=C(C#N)C(=O)NC12CCCCC2	G9a inh 35µM
Cc1nc2ccc(NC(=O)COc3ccccc3[N+](=O)[O-])cc2s1	none
N=C(N)SCc1ccc(O)c([N+](=O)[O-])c1	G9a inh 32µM
c1ccc(CSc2ccc(-c3cccs3)nn2)nc1	PLK1 PBD block inconclusive, G9a inh 16µM
COC(=O)C1=C(C)N(CCCC(=O)O)C(=O)NC1c1ccc(C(F)(F)F)cc1 (stereo not given)	PI5P4K alpha inh -81
CC(=O)c1sc(Nc2cccc(C)c2)nc1C	BAZ2B block 50µM
CCOc1ccc(/C(O)=C2/C(=O)C(=O)N(c3ccccn3)C2c2ccc(F)cc2)c(C)c1 (stereo not given)	JMJD2A Tudor inh inconclusive, G9a inh 28.2µM
